# Data taken from the supplement of paper PMC11417369.
# ± gives the standard deviation of the averaged measurements. Whole data set: some 25,000 sequences, median “ln(normalized median fluorescence intensity)” near 8.9, cut for the highest 2% near 10. The sample as a whole holds a higher share of the highest values than the screen did.
# System: PfAP2-LT AP2 domain (GST-tagged)
# Experiment: gcPBM binding intensity (ln(normalized median fluorescence intensity)); higher = stronger DNA binding
# Summary of the method: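 After 1 h on an Agilent 4 × 180k array of primer-extended double-stranded 36-bp intergenic genomic probes and negative controls, bound GST-tagged P. falciparum DNA-binding domains were detected with Alexa488 anti-GST antibody and scanned at 488 nm. The domains had been expressed in E. coli, and binding took place in 1× PBS with 1% milk, 0.2 mg/ml BSA, 0.5% salmon testes DNA and 0.03% Triton X-100. Binding intensity is the highest Masliner-normalised natural-log median intensity across replicate spots of either probe orientation.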
row,Sequence,gcPBM binding intensity (ln)
1,CACCATGATACATACACACAGACATATACGCATTCA [CACACA_site1008],9.46 ± 0.18
2,ATTTTTTTTTTTTTTTTTCATTTTTTTTTTTTTTTT [CACACA_negctrl_site1204],8.62 ± 0.54
3,AAACTTGTAAGAAACACACACACACCCATATATATA [CACACA_site797],9.96 ± 0.15
4,TATAATAATCCACAAGCACACACACCCACATATATA [CACACA_site8343],9.91 ± 0.32
5,TACACAGACGGACACACACACACACTAGAAAAAAAA [CACACA_site4435],10.1 ± 0.59
6,TCTTTTTAACAAAAAAAAAAAAAAAAAAAAAAATTA [CACACA_negctrl_site1637],7.96 ± 0.43
7,TATGAAGACACAAATACACACACTCAAAAAAAAAAA [CACACA_site2660],9.41 ± 0.44
8,TACATATGAAAATACACACATACATACATATATATA [CACACA_site1673],9.21 ± 0.34
9,AGGCACACAAACATATGTACACATATATATATATAT [XGTACX_site4723],10.21 ± 0.078
10,CACTAAAATGGACACACACACACACCGATATATATA [CACACA_site6139],10.1 ± 0.23
11,AGTAGTCTGGAGAAAAGTACATAGTATCTGGTAACC [XGTACX_site2024],8.81 ± 0.58
12,ATTTTAGAATAAATTTTTTACATTAAAAAACTATTT [CACACA_negctrl_site1414],8.21 ± 0.54
13,CACGCACGCAGACACACACACACACGCACATATATA [CACACA_site6303],10.2 ± 0.38
14,AAAAAAAAAAAAAACACACACATATCTATAATATAT [CACACA_site7481],9.35 ± 0.44
15,AAGGAATAATATAAAACACACACATAAATATAAATA [CACACA_site9115],9.6 ± 0.42
16,CACGCGCCCGGACACACACACACACCCATATATATA [CACACA_site5251],10.2 ± 0.57
17,AAAAGTATATATTCAGTGCATAGTCTTTAAATATAA [GTGCAC_site9522],8.7 ± 0.38
18,TATGATTTTTATATATGTACGTATGGTGTTTTACAA [XGTACX_site6100],8.76 ± 0.41
19,TATAATGGTTCTGGTGTGCACCATGACAGAATCAAG,8.82 ± 0.38
20,AAAAAATTAGATTATGCACACACACTAATAAATAAT [CACACA_site8604],9.38 ± 0.32
21,AAAATAAGAAAACAAATGCACACCATTTATATAGAT [CACACA_site1055],9.03 ± 0.39
22,AAATGCGCCATGTGTACACATATATATATATATATA [CACACA_site4649],10.1 ± 0.18
23,TTATTTTCTTTTTCTTGTACACACATAATATGGATG [XGTACX_site1481],9.17 ± 0.54

row,Sequence,gcPBM binding intensity (ln)
1,ATAAAGCCATACAATACACACATTTTACATGGCTGT [CACACA_site5756],9.26 ± 0.42
2,GAATACATAATAACATGTACACACATTCTTCTATAA [XGTACX_site8725],9.01 ± 0.36
3,CAATCAAAGAAACACACACACACCTAAACATAAAAG [CACACA_site2756],10.2 ± 0.33
4,GATACATAGAAACACACACACATACATATATACATA [CACACA_site3438],9.92 ± 0.26
5,AATACATACAGACACACACACACATATATATATATA [CACACA_site3558],10.36 ± 0.014
6,ATTTTAGATGAAAAAGCACACAACATATATATATAT [CACACA_site2295],9.44 ± 0.38
7,CAAACACCCAAACACACACACACATACATACATACA [CACACA_site8044],9.98 ± 0.15
8,AAAAATAAAAAAAACACACATACCTTATTTTTGTTC [CACACA_site2634],8.98 ± 0.42
9,ATGAATAAAAAAGGTGGTACATATATATATATATAT [XGTACX_site7893],9.82 ± 0.11
10,AAAAAAAAAAAAAAAACACACATACACCCAGACACA [CACACA_site5807],9.71 ± 0.18
11,ACACATACTAAAATGTTGTGAAATATGATAATGTGA [CACACA_negctrl_site851],9.11 ± 0.47
12,AAAAAAAAAAAAAAAACACACAAACAAATGAATAAA [CACACA_site5769],8.89 ± 0.5
13,ATATCTATGTTTATCTCGAATAACTTAAAAAATTAT [CACACA_negctrl_site1131],8.45 ± 0.45
14,AAAGAATACATATATTGTACATATATATATACCGTT [XGTACX_site6250],9.02 ± 0.45
15,AAAAGAAAAAGAAAAACACACATAAATATAAATATA [CACACA_site1879],8.93 ± 0.64
16,CACACGCACAGACACACACACACACGGATATAAATA [CACACA_site6301],10.2 ± 0.38
17,CATTATAAGAAACACACACACATATATATATATATA [CACACA_site1051],10.2 ± 0.25
18,AAGGATATAACATACACACACACACCGATATATATA [CACACA_site6136],10 ± 0.29
19,CAATCAAATAGACACACACACACCTAAACATAAAAG [CACACA_site7322],10.2 ± 0.4
20,TTTTGAAGAAAATTCTTTTTTTTTTTTTTTTGTAAA [CACACA_negctrl_site102],7.76 ± 0.65
21,GGTATACTCAAGTATACACACATATATATATATATA [CACACA_site5746],9.64 ± 0.49
22,CAAGAAAAGAAACACACACACATATATATATATATA [CACACA_site3881],10.4 ± 0.28
